Experiment [1] has as its target T1, Aspartate--tRNA(Asp/Asn) ligase (Mycobacterium tuberculosis (strain ATCC 25618 / H37Rv)) (UniProt P9WFW3). Further: in the data most compounds retested in dose-response had high values.
T1 sequence (whole entry): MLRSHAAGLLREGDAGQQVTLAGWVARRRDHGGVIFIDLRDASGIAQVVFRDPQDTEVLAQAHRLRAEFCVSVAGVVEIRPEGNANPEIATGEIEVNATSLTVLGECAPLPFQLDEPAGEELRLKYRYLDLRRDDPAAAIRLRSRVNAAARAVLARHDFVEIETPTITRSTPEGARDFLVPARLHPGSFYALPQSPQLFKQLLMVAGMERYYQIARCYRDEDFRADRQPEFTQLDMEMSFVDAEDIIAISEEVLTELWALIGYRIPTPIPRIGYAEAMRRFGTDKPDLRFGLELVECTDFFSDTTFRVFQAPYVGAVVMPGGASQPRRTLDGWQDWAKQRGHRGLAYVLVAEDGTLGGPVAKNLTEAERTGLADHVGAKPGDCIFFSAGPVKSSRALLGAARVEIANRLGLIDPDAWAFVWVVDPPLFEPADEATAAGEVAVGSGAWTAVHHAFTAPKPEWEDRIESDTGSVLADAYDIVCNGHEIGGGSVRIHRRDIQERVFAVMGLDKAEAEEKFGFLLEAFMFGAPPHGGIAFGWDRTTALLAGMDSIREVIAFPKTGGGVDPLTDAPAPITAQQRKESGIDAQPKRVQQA
The experiment is described as follows: Assay for Asp RNA synthetase-1 from Mycobacterium tuberculosis. Type of experiment: functional. Also noted: scale not given: direction of the effect not stated beside the values. As to conditions: 30 µM.

Experiment [2] addresses Shiga toxin 2 (Escherichia coli O157:H7) (UniProt P09385+P09386). Nature of the experiment: E. coli 0.157:H7 Shiga Toxin SOP - stx2 screening assay. In kind it is functional. On the set-up: scale not given: direction of the effect not stated beside the values. As to conditions: 30 µM.

As to `CC(C)Cc1cc(C(=O)NCc2nnc[nH]2)[nH]n1`, the Percent Effect came to 1.11% in experiment [1] and 2.04% in experiment [2].
On to `CCS(=O)(=O)N1C[C@H]2C[C@H](C(=O)N(C)C)[C@@H](C1)O2`, for which the figures for the Percent Effect in experiment [1] and in experiment [2] were 3.87% and -5.91%, respectively.
The corresponding values for `CCCc1noc(CN(C)C(=O)C2COc3ccccc3C2)n1` (stereo unspecified) are 1.75% and -22.5%.
The corresponding values for `c1ncn(CC2CCCN2Cc2cn3ccsc3n2)n1` (stereo unspecified) are -3.37% and -3.31%.
In the same order, the values of `Cc1nc(C2CCCN2CC(=O)NCCOc2ccccc2)no1` (stereo unspecified) are 1.81% and -11.3%.
For the molecule `CC(C)c1nn(C)c(N(C)C)c1CNCC(O)c1ccccc1F` (stereo unspecified), the values for the Percent Effect in experiment [1] and in experiment [2] were -7.16% and -23.3%, respectively.
As to `CN(Cc1ccc(F)cc1)C(=O)NCc1nnc2n1CCCCC2`, the Percent Effect in experiment [1] was -5.74%; in experiment [2], -16.9%.
In the same order, the values of `c1ccc(-c2nccc(CNCC3CCCN3c3cccnn3)n2)cc1` (stereo unspecified) are 0.1% and 11.8%.
Consider `CCC(=O)N1CCC(O)(c2ncc(OC)nc2OC)CC1`, for which the Percent Effect in experiment [1] is 1.66%; in experiment [2], 16.1%.
In the same order, the values of `c1nc2c(c(-c3ccsc3)n1)CCN(Cc1ccoc1)CC2` are 8.04% and -46%.
On to `COC[C@@H]1CC[C@H]2[C@H](CCN2S(=O)(=O)c2cccc(C)c2)O1`, for which the Percent Effect in experiment [1] was 3.92%; in experiment [2], -4.66%.
For `O=C(Cn1ccnc1)N1C[C@@H]2CC[C@H](Oc3ccccc3)[C@@H]2C1`, the Percent Effect was 5.52% in experiment [1] and 2.5% in experiment [2].
For `O=C1CC(N(C(=O)c2ccc3[nH]c4c(c3c2)CCCC4)C2CC2)C(=O)N1` (stereo unspecified), the Percent Effect was 1.2% in experiment [1] and -28.8% in experiment [2].
The corresponding values for `Cc1cc(-c2nn(C)c(Cl)c2CN2CCOCC2CC(=O)O)no1` (stereo unspecified) are -2.48% and 19.9%.
Take `CCOc1ccnc(N2CCN(C(=O)c3cn[nH]c3CC)CC2)n1`: the Percent Effect in experiment [1] is -1.77%; in experiment [2] it was 5.02%.
`O=C(CCn1cncn1)NC1(c2cccc(Br)c2)CCC1`: the values for the Percent Effect in experiment [1] and in experiment [2] were 8.08% and -21.1%, respectively.
In the same order, the values of `CCCn1nc2c(cc1=O)CN(Cc1nc(CCOC)no1)CC2` are 16.9% and -17.7%.
The corresponding values for `O=C(NCCNc1ncccn1)C1CCN(C(=O)C2CC2)CC1` are 1.89% and 14.1%.

(Values after ChEMBL document CHEMBL3988442, “University of Dundee, Small-Polar-MMV Screening Library” (2021).)
